According to PubChem BioAssay (NCI):
This is part of a sample that, as a whole, favours compounds with a hit. Of some 83,000 tested, about 20% had one in any assay.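 Each cell line was grown in a 96-well plate and treated with one concentration of compound for 48 hours. Values below 10 were considered active.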 A number with no mark means an inactive call. Active and inactive are the calls of the source.

Tested on: HL-60(TB) leukemia
Assay: NCI-60 one-dose screen, 48 h (100 = growth as untreated, 0 = no growth, -100 = all killed)
Conditions: 10 µM unless noted

| Structure (SMILES) | growth |
| --- | --- |
| N#CC1=C(N)Oc2c(sc3c(Br)cccc23)C1c1ccccn1 (stereo unspecified) | 7.5% (active) |
| CC(C)=CCC[C@](C)(O)[C@H]1CC[C@]2(C)[C@@H]1CC[C@@H]1[C@@]3(C)CC[C@H](OC(=O)CCC(=O)O)C(C)(C)[C@@H]3CC[C@]12C | 4.34% [100 µM] (active) |
| C=CC(=O)Nc1cccc(-c2nc(SC)nc(NCc3ccccc3)c2C#N)c1 | 50% |
| COc1ccc(/C=N/C2=NNC(C)(c3ccccc3O)N2C(Cc2c[nH]c3ccccc23)C(=O)O)cc1 (stereo unspecified) | -21.9% (active) |
| O=C1Nc2cc(-c3ccc(NS(=O)(=O)c4ccccc4)cc3)ccc2/C1=C/c1ccc[nH]1 | 95.7% |
| O=C(CCl)NCCNc1nccc(Nc2ccc(S(=O)(=O)Nc3ccccn3)cc2)n1 | 10.2% |
| COC(=O)c1c2c(c(C)[n+]([O-])c1C)C(=O)C=C(NCc1ccccc1)C2=O | -31.4% (active) |
| COc1cc2c3cc1Oc1c(OC)c(OC)cc4c1C(Cc1ccc(O)c(c1)Oc1ccc(cc1)CC3N(C)CC2)N(C)CC4 (stereo unspecified) | -32.4% (active) |
| Cn1cc(-c2nonc2-c2cn(C)c3ccccc23)c2ccccc21 | -27% (active) |
| CC(C)c1ccc2occ(C=C3C(=O)NC(=O)NC3=O)c(=O)c2c1 | 74.8% |
| O=C1c2ccccc2C(=O)C1c1ccc(Br)cc1 | 105% |
| COc1ccc(/C=C/C(=O)c2cc(OC)c(OC)c(OC)c2)cc1OCC(=O)Nc1nc2ccc(OC(F)(F)F)cc2s1 | 6.61% (active) |
| CCOC(=O)C1=CCC(n2cc(C)c(=O)[nH]c2=O)O1 (stereo unspecified) | 89.8% |
| Nc1nc(N)c(NC(=O)CNc2ccc(C(=O)O)cc2)c(N)n1 | 107% |
| COc1ccc(-n2nnc3c(sc4ccccc43)c2=O)cc1 | 94.6% |
| COCN1CCC2N(COC)CCC3N(COC)CCC1N23 (stereo unspecified) | 92.6% |
| O=C(/C=C/c1ccccc1)c1c[nH]c2ccccc2c1=O | -12.9% (active) |
| COc1cnc2c(c1)C(=O)c1c-2n(CCCNC2=NCCS2)c(=O)c2cc(F)ccc12 | -45.5% (active) |
| COc1ccc(-c2nnc(SCC(=O)N3CCN(c4cc5c(cc4F)c(=O)c(C(=O)O)cn5C4CC4)CC3)o2)cc1OC | 66.8% |
| O=C(/C=C/c1ccc(C(F)(F)F)cc1)Nc1ccc(C=C2c3ccccc3C(=O)c3ccccc32)cc1 | 11.2% |
| COc1cc(C2C3=C(COC3=O)N(CCO)c3cc4c(cc32)OCO4)cc(OC)c1O (stereo unspecified) | 4.08% (active) |
| CCOC(=O)c1cc(C#N)n2ccc3ccccc3c12 | 92.1% |

| Structure (SMILES) | growth |
| --- | --- |
| Cc1cc(NC(=O)c2ccccc2)c(Cl)cc1N | 54.7% |
| CCc1ccc(-c2ccc(=O)n(-c3ccc(S(N)(=O)=O)cc3)n2)cc1 | -4.27% (active) |
| O=[N+]([O-])c1cc(Cl)cc(Cl)c1O | 99.5% |
| O=C1OCCCCCCCCCC#Cc2ccccc21 | 88.7% |
| Cc1oc2c(c1C(=O)N1CC[C@@H](N)C1)C(=O)c1c(c(O)c3ccccc3c1O)C2=O | -22.8% (active) |
| Cc1nc2nc(SCC(=O)O)[nH]c2c(=O)[nH]1 | 94.7% |
| O=C(c1ccccc1)N(CCc1ccc(Cl)cc1)C(=S)N(C(=O)c1ccccc1)c1ccccc1 | 90.3% |
| C=C(C[n+]1ccccc1)[C@@H]1CC[C@]2(C(=O)OC)CC[C@]3(C)[C@H](CC[C@@H]4[C@@]5(C)CCC(=O)C(C)(C)[C@@H]5CC[C@]43C)[C@@H]12 | 58% |
| CC1=CSC2=NCCN12 | 97.1% |
| COc1cc(Nc2ccnc(NCCCNc3ccnc4cc(Cl)ccc34)n2)cc(OC)c1 | -76.9% (active) |
| O=C(CNc1nc(-c2ccc(Cl)cc2)cs1)Nc1ccc(-c2nc3ccccc3s2)cc1 | 99.3% |
| NC1=NN=C2N(N)C(=O)c3cnn(-c4ccccc4)c3N2c2nc(-c3ccccc3)cc(-c3ccccc3)c21 | 105% |
| COC(=O)c1c2c(c[n+]([O-])c1C)C(=O)C=CC2=O | 28.1% |
| N#C/C(=C\c1ccc(-c2ccc(Cl)cc2)o1)c1ccc(Cl)cc1 | 96.1% |
| O=C1Nc2ccccc2C12C=C(c1ccccc1)Nc1c2c(-c2ccccc2)nn1-c1ccccc1 (stereo unspecified) | 5.77% (active) |
| COc1cc(/C=C/C(=O)c2ccc(F)cc2)ccc1OCCCCCOc1cc2c(cc1OC)C(=O)N1CCCC1C=N2 (stereo unspecified) | -37.2% (active) |
| COc1ccc(/C(=N\O)c2cc(OC)c(OC)c(OC)c2)c(OC)c1N | -23.8% (active) |
| CCOC(=O)C(Nc1ccccc1)C(=O)OCC | 101% |
| COc1cc2c(cc1-c1c(C)noc1C)ncc1nc(C3CCC(F)(F)CC3)n(C3CCC(OC(F)F)CC3)c12 (stereo unspecified) | 7.4% (active) |
| O=c1c2cnn(-c3ccccc3)c2n2c(CN3CCOCC3)nnc2n1-c1ccccc1 | 102% |
| Cn1c(=O)c2[nH]c(SCC(=O)Nc3ccc(C(=O)/C=C/c4ccccc4Cl)cc3)nc2n(C)c1=O | 98.6% |
| CN(C)c1nc(N)nc(Cn2c(-c3nonc3N)nc3ccccc32)n1 | 94.2% |

| Structure (SMILES) | growth |
| --- | --- |
| Fc1ccc2c(c1)c(-c1nc(-c3c[nH]c4ncccc34)cs1)cn2CCCN1CCOCC1 | 21.9% |
| O=C(Nc1cccc2[nH]c(C(F)(F)F)nc12)c1ccc(-n2cnnn2)cc1 | 1.31% (active) |
| NCCCNc1nc2ccccc2c2c(=O)c3cccc(Cl)c3sc12 | -45% (active) |
| CCc1ccc(Cc2cnc(NC(=O)c3cc(C)oc3C)s2)cc1 | -21.3% (active) |
| CCN(CC)Cc1cc(Nc2c3ccc(Cl)cc3nc3ccc(OC)cc23)ccc1O | 72.5% |
| CC(=O)c1ccc2c(ccc3ccccc32)c1 | 90.6% |
| O=[N+]([O-])c1cc(C(F)(F)F)ccc1Sc1ccc(C(F)(F)F)cc1[N+](=O)[O-] | 8.05% (active) |
| COc1ncc(-c2ccc3ncnc(Nc4cccc(Cl)c4)c3c2)cc1N(S(C)(=O)=O)S(C)(=O)=O | 49.7% |
| COc1ccc(C2=NN(C(=O)c3cc(OC)c(OC)c(OC)c3)C(c3ccc(N(C)C)cc3)C2)cc1 (stereo unspecified) | -18.4% (active) |
| O=C(Cn1c2ccccc2c2ccncc21)N/N=C\c1ccc2ccccc2c1 | 40.5% |
| Cn1c(/C(C#N)=C/c2ccc3ccccc3c2)cc2ccccc21 | -6.93% (active) |
| CC(C)C[C@H](NC(=O)Cn1ccc2ccccc2c1=O)B(O)O | 27.9% |
| COc1ccc(-c2csc(NC(=O)CO[N+](=O)[O-])n2)cc1 | 107% |
| COc1cc(/C=C/C(=O)c2cccc(-n3cc(-c4ccc(Cl)cc4)[nH]c3=O)c2)cc(OC)c1OC | 62.7% |
| O=C1NC(=O)C2C(=O)NC(=O)C1C21CCc2ccccc21 (stereo unspecified) | 117% |
| NC(=O)Nc1ccc2ncnc(Nc3ccc(Cl)cc3)c2c1 | 99.9% |
| C=C1C(=O)C2CCC1C2 (stereo unspecified) | 95.9% |
| COc1ccc(C/C(C)=C(\c2ccc(Cl)cc2)c2ccc(OCCCN(C)C)cc2)cc1 | 69.9% |
| C[N+]1=C(/C=C/c2ccccc2Cl)C(C)(C)c2ccccc21 | 53.5% |
| N=c1c2c(-c3ccccc3)c(-c3ccccc3)n(Cc3ccccc3)c2ncn1CCCO | 39% |
| O=C(c1ccccc1)N1N=C(c2ccccc2)CC1c1nnc2n(Cc3ccccc3)c(=O)c3c4c(sc3n12)CCCC4 (stereo unspecified) | 97.7% |
| Cc1cc(N2CCOCC2)nc(N[C@@H]2CCC[C@H](Nc3ccnc4cc(Cl)ccc34)C2)n1 | -69.5% (active) |

| Structure (SMILES) | growth |
| --- | --- |
| C=C1CC[C@@H]2C(C)(C)[C@H](O)CC[C@@]2(C)[C@@H]1COc1ccc2ccc(=O)oc2c1 | 46.4% |
| CCN(CC)CCNc1ccc(C)c2sc3cc(Cl)ccc3c(=O)c12 | 17% |
| O=C(CN1C(=O)NC2NC(=O)NC21)N/N=C/c1cccc([N+](=O)[O-])c1 (stereo unspecified) | 99.1% |
| CC(C)(C)n1nc(C2CC2)c(Br)c1NC(=O)c1ccccc1F | 104% |
| CCO/C=N/C1=C(C#N)C(c2ccc(Cl)cc2)c2c(c3ccccc3n(C)c2=O)O1 (stereo unspecified) | 53.4% |
| O=C(Nc1ccc(CO)cc1)c1ccccc1Nc1ccnc(C(F)(F)F)c1 | 98.3% |
| O=C(NCc1ccc2c(c1)OCO2)NCC1CCCC(CNC(=O)NCc2ccc3c(c2)OCO3)C1 (stereo unspecified) | 108% |
| CCCCCCCCCCCCC1C/C=C\CCCC(=O)O1 (stereo unspecified) | 88.4% |
| CCCCCCCCCCCCCCCCCCOc1cccc(CC(=O)OCC[N+](CC)(CC)CC)c1 | 9.38% (active) |
| Cn1ccnc1C(=O)/C=C/c1ccc(C(=O)Nc2nc3ccccc3[nH]2)cc1 | 26.7% |
| CCN(CC)CCCC(C)Nc1ccnc2cc(Cl)c(SCc3ccccc3)cc12 (stereo unspecified) | -64.8% (active) |
| CC(CCC(=O)O)[C@H]1CCC2C3C(=O)C[C@@H]4CC(=O)CC[C@]4(C)C3CC(=O)[C@@]21C (stereo partly specified) | 106% |
| NNC(=O)c1nc2ccccc2[nH]1 | 101% |
| CC1=C(CCC(C)NCc2ccc(OCCCN3CCCCC3)cc2)C(C)(C)CCC1 (stereo unspecified) | -68.7% (active) |
| Cc1[nH]c(C(=O)Nc2cccc(OC3CCNCC3)c2)c(Cl)c1Cl | 54.9% |
| CCCCNC(=O)NS(=O)(=O)c1ccc(N2N=C(c3ccc(C)cc3C)CC2c2ccc(OC)cc2)cc1 (stereo unspecified) | 17.4% |
| CCOC(=O)CC1CSC(N/N=C/c2ccc(O)cc2)=N1 (stereo unspecified) | 97.6% |
| OC(CSc1ccccc1)CN1CCN(c2cccc(Cl)c2)CC1 (stereo unspecified) | 85.7% |
| CC(=O)c1ccc(C)c(N)c1 | 94.8% |
| COc1cc(/C=C/C(=O)Nc2ccc3c(c2)/C(=C\c2cccn2C)C(=O)N3)cc(OC)c1OC | 40.6% |
